In all, about 3,300 compounds went through this assay and about 55 (2%) were called active.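 Rule for the calls: active = growth inhibition above 90%, meaning viable cell count by imaging cut by more than 90% versus vehicle controls; inactive = growth inhibition below 90%.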 For the sample, actives were picked, then their nearest neighbours and some compounds at random.
Test: HT29 colon tumor cell growth inhibition, primary screen, imaging, high content imaging, 48 h, CellTiter-Glo (AID 771);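 for condensed nuclei: condensed means Hoechst nuclear area under control median minus 1.5 SD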
Details: HCS imaging cell count, at 10 µM, stronger effect = higher value; for condensed nuclei: measured here: percent cells with condensed nuclei
[1] = measured here: ATP CellTiter-Glo viability inhibition

Row | Compound | growth inhibition | growth inhibition [1] [%] | condensed nuclei [%]
1 | CCn1cc(C(=O)NCCc2ccccc2)c(=O)c2cc(F)c(N3CCN(C)CC3)cc21 | 97% (active) | 89.7 | 14.8
2 | COC(=O)c1ccc(C2NC(C(=O)O)CS2)cc1 (stereo not drawn) | 16% (inactive) | -10.7 | 1.25
3 | CCCc1cc(NCCCCO)n2c(nc3ccccc32)c1C#N | 41.5% (inactive) | 6.57 | 2.71
4 | CCOc1ccc(C2C(C(=O)c3ccc(C)o3)=C(O)C(=O)N2CCCN(CC)CC)cc1 (stereo not drawn) | 17% (inactive) | 0.35 | 1.26
5 | N#CC1(c2ccccc2)CCC(=NO)CC1 (stereo not drawn) | -54.8% (inactive) | -7.61 | 1.75
6 | O=C(O)c1ccc(C2CCCCC2)cn1 | -17.2% (inactive) | -12.9 | 0.69
7 | COc1cccc(C2/C(=C(/O)c3cnn(-c4ccccc4)c3C)C(=O)C(=O)N2CCN(C)C)c1 (stereo not drawn) | 51.1% (inactive) | -8.25 | 1.69
8 | CN1CCN(CCC(=O)N2c3ccccc3Sc3ccc(Cl)cc32)CC1 | 55.5% (inactive) | -11.6 | 2.4
9 | COc1ccccc1N1CCN(C2CCN(C(=O)c3cccs3)CC2)CC1 | 32% (inactive) | 11.2 | 4.31
10 | Fc1ccccc1-c1nc(NCCCN2CCOCC2)c2ccccc2n1 | 40% (inactive) | 34.1 | 7.24
11 | CNCCC=C1c2ccccc2CCc2ccccc21 | 97.6% (active) | – | 32.9
12 | CSc1ccc2c(c1)N(CCC1CCCCN1C)c1ccccc1S2 (stereo not drawn) | 8.58% (inactive) | – | 2.87
13 | CC1(C)Cc2c(C#N)c(SCC(=O)c3ccccc3)nc(N3CCOCC3)c2CS1 | 83.5% (inactive) | 76.7 | 17.6
14 | CCCOc1ccc(/C(O)=C2/C(=O)C(=O)N(CCCN3CCOCC3)C2c2ccncc2)cc1 (stereo not drawn) | -41.6% (inactive) | -15.8 | 2.83
15 | CCCn1nnc(NC(=O)c2cc(Br)cc(Br)c2OC)n1 | -8.21% (inactive) | -15.1 | 7.92
16 | C#CCSC1=C(C#N)C(c2cccs2)C(C(=O)OCC)=C(C)N1 (stereo not drawn) | -11.7% (inactive) | -5.67 | 1.95
17 | Cc1cc(=O)oc(C)c1C(=O)Nc1ccc2nsnc2c1 | 31.3% (inactive) | -17.1 | 3.08
18 | O=C1CCC(=O)N1CN(Cc1ccco1)CN1C(=O)CCC1=O | -33.3% (inactive) | -19.2 | 2.24
19 | CC1(C)Cc2c(c(-c3ccccc3)[nH]c(=O)c2C#N)CS1 | 40.9% (inactive) | 27.6 | 3.57
20 | C=CCn1c(N)c(C(=O)Nc2ccccc2)c2nc3ccccc3nc21 | 90.9% (active) | 90.8 | 18.1
21 | CCOC(=O)c1ccccc1OCc1cc(/C=N/n2cncn2)ccc1OC | 28.7% (inactive) | 6.4 | 3.97
22 | COC(=O)c1[nH]c2cc(OC)ccc2c1NC(=O)CN1CCC(C(N)=O)CC1 | 49.4% (inactive) | -5.92 | 2.82
23 | C=CCOC(=O)C1=C(C)NC(SCC(=O)N(CC)CC)=C(C#N)C1c1ccco1 (stereo not drawn) | -28.4% (inactive) | -41.1 | 2.96
24 | NC(Cc1ccc(Oc2ccc(O)cc2)cc1)C(=O)O (stereo not drawn) | -13.8% (inactive) | – | 5.21

Row | Compound | growth inhibition | growth inhibition [1] [%] | condensed nuclei [%]
25 | COc1ccc(OCC(=O)N2CCN(C(=O)c3cccc4ccccc34)CC2)cc1 | -1.2% (inactive) | -3.25 | 2
26 | N#CC1=C(SCC(=O)c2ccc(Cl)cc2)NC2=C(C(=O)CCC2)C1c1ccco1 (stereo not drawn) | 92.8% (active) | 78.2 | 7.89
27 | Cn1cccc1/C=N/n1cnnc1 | 13.3% (inactive) | 0.83 | 11
28 | COc1cccc(N2CCN(c3ncnc4c3[nH]c3ccccc34)CC2C)c1 (stereo not drawn) | 89.8% (inactive) | 62.2 | 5.36
29 | CNC(=O)Nc1cccc(NC(=O)NC)n1 | 24.6% (inactive) | 6.59 | 0.95
30 | CCN(CC)c1ccc2cc(-c3nnc(-c4ccncc4)o3)c(=O)oc2c1 | 100% (active) | -8.56 | 1.36
31 | CN(C)CC(O)COc1cccc(OCC(O)CN(C)C)c1 (stereo not drawn) | 26.5% (inactive) | -7 | 1.99
32 | COC(=O)c1ccc(Nc2cc(C)nc(-c3ccccc3O)n2)cc1 | 12.1% (inactive) | 23 | 10.7
33 | Cc1cccc(-n2ncc3c(NCc4ccco4)ncnc32)c1 | 90.8% (active) | 68.2 | 5.66
34 | COc1cccc(NC(=O)CSC2=C(C#N)C(c3ccco3)C3=C(CCCC3=O)N2)c1 (stereo not drawn) | 61% (inactive) | 34.8 | 1.16
35 | N#Cc1c(NCCN)nc(NCc2ccccc2)c2c1CCN(Cc1ccccc1)C2 | 93.1% (active) | 87.7 | 30.8
36 | COC(=O)C1CCN(c2nc3ccccc3nc2C(C#N)C(=O)NCCc2ccccc2)CC1 (stereo not drawn) | 30% (inactive) | 5.48 | 3.61
37 | CCCCC(=O)NC(Nc1ccc(C)cn1)(C(=O)OCC)C(F)(F)F (stereo not drawn) | -56.4% (inactive) | -18.7 | 2.76
38 | CCN1CCc2c(C#N)c(N3CCCCC3)nc(NCc3ccccc3)c2C1 | -17.2% (inactive) | 20.2 | 3.42
39 | Fc1ccc(-c2cnc[nH]2)cc1 | 7.2% (inactive) | -20.5 | 1.71
40 | COCCNC(=O)c1c(N)n(CCC2=CCCCC2)c2nc3ccccc3nc12 | 39.4% (inactive) | 20.4 | 2.68
41 | Cc1ccc(NC(=O)c2cc(N3CCOCC3)nc3ccccc23)cc1 | 52% (inactive) | 31.6 | 7.65
42 | O=C(O)CC(C(=O)N(c1ccccc1)c1ccccc1)N1CCOCC1 (stereo not drawn) | -4.04% (inactive) | -10.5 | 1.81
43 | OCCNc1ncnc2c1c(-c1ccccc1)c(-c1ccccc1)n2Cc1ccco1 | 37.6% (inactive) | 15.3 | 3.02
44 | CCOc1cc2nc(-c3ccc(OC)c(OC)c3)nc(N3CCOCC3)c2cc1OC | 97.2% (active) | 90 | 39.3
45 | COc1ccc(OC)c(C(O)c2coc3ccc(O)c(CN4CCOCC4)c23)c1 (stereo not drawn) | -2.41% (inactive) | -6.82 | 4.2
46 | CCN1CCc2c(C#N)c(NCc3ccccc3)nc(NCCO)c2C1 | -5.72% (inactive) | 1.65 | 1.53
47 | COc1cc2nc(-c3ccccc3)nc(N3CCCC3)c2cc1OC | 27.7% (inactive) | 3.73 | 2.25

Reference: PubChem BioAssay AID771 (SRMLSC, 2007)
